The supplement of paper PMC6555819

Assays:
Test in all cases: PBM binding z-score (relative to random genomic background probes); higher = stronger binding; sequences stand for … in GC…GCGATTGACAGCGTAGAATGAAGG
[1] = tested on: FXR:RXRa (NR concentration 270 nM, RXRa partner concentration 90 nM)
How it was run: (§1)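 Random background probes are the reference for binding z-scores. These scores derive from regression-normalized fluorescence on custom Agilent 4×180K protein-binding microarrays incubated 1 h with ligand-free nuclear receptor dimers. Binding was detected with antibodies against each partner (one per run).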

[2] = tested on: LXRa:RXRa (NR concentration 270 nM, RXRa partner concentration 90 nM)
How it was run: as §1

[3] = tested on: LXRa homodimer (NR concentration 270 nM)
How it was run: as §1

[4] = tested on: LXRb:RXRa (NR concentration 270 nM, RXRa partner concentration 90 nM)
How it was run: as §1

[5] = tested on: LXRb homodimer (NR concentration 270 nM)
How it was run: as §1

[6] = tested on: PPARa:RXRa (NR concentration 270 nM, RXRa partner concentration 90 nM)
How it was run: as §1

[7] = tested on: PPARg:RXRa (NR concentration 180 nM, RXRa partner concentration 90 nM)
How it was run: as §1

[8] = tested on: PPARg:RXRa 270nM:90nM, anti-RXR (NR concentration 270 nM, RXRa partner concentration 90 nM)
How it was run: as §1

[9] = tested on: PPARg:RXRa 30nM:10nM, anti-RXR (NR concentration 30 nM, RXRa partner concentration 10 nM)
How it was run: as §1

[10] = tested on: PPARg:RXRa 90nM:30nM, anti-RXR (NR concentration 90 nM, RXRa partner concentration 30 nM)
How it was run: as §1

[11] = tested on: PPARg:RXRa DBDmut IVT, anti-RXR (DBD mutation: RXRa K156A/R161A, NR concentration 270 nM, RXRa partner concentration 90 nM)
How it was run: as §1

[12] = tested on: PPARg:RXRa IVT, anti-PPARg (NR concentration 270 nM, RXRa partner concentration 90 nM)
How it was run: as §1

[13] = tested on: PPARg DBDmut:RXRa IVT, anti-PPARg (DBD mutation: PPARg1 K132A/R137A, NR concentration 270 nM, RXRa partner concentration 90 nM)
How it was run: as §1

[14] = tested on: PPARg DBDmut IVT, anti-PPARg (DBD mutation: PPARg1 K132A/R137A, NR concentration 270 nM)
How it was run: as §1

[15] = tested on: PPARg homodimer (NR concentration 180 nM)
How it was run: as §1

[16] = tested on: PXR:RXRa (NR concentration 270 nM, RXRa partner concentration 90 nM)
How it was run: as §1

[17] = tested on: PXR homodimer (NR concentration 270 nM)
How it was run: as §1

[18] = tested on: RARa:RXR (NR concentration 270 nM, RXRa partner concentration 90 nM)
How it was run: as §1

[19] = tested on: RARa homodimer (NR concentration 270 nM)
How it was run: as §1

[20] = tested on: RARb:RXRa (NR concentration 270 nM, RXRa partner concentration 90 nM)
How it was run: as §1

Row | Sequence | PBM binding z-score [1] | PBM binding z-score [2] | PBM binding z-score [3] | PBM binding z-score [4] | PBM binding z-score [5] | PBM binding z-score [6] | PBM binding z-score [7] | PBM binding z-score [8] | PBM binding z-score [9] | PBM binding z-score [10] | PBM binding z-score [11] | PBM binding z-score [12] | PBM binding z-score [13] | PBM binding z-score [14] | PBM binding z-score [15] | PBM binding z-score [16] | PBM binding z-score [17] | PBM binding z-score [18] | PBM binding z-score [19] | PBM binding z-score [20]
1 | TCGAGTAGCTTACCAATGGGGCATTCAGCTTTCT | -0.38 | -0.514 | -0.884 | 0.00146 | -1.08 | -0.152 | -0.423 | -0.0428 | 0.616 | 0.411 | 1.07 | -0.175 | -1.01 | -0.741 | -0.629 | -0.456 | -1.19 | -0.333 | -1.4 | -0.426
2 | TGATATAGGTAAACAGGTGAAAGTCCGTAAGTTA | 0.277 | 0.353 | 0.0822 | 0.388 | 0.0217 | 2.37 | 3.95 | 3.81 | 1.65 | 3.09 | 5.35 | 5.64 | 1.01 | 0.48 | 0.911 | 0.29 | 0.346 | 0.703 | 1.11 | 0.511
3 | TTACCCAGGTGAGCTGAGGTCGTTGATCCAACTC | 1.83 | 0.726 | -0.313 | 0.515 | -1.12 | 1.35 | 0.177 | 0.382 | -0.172 | 0.184 | 0.846 | 1.89 | -1.04 | -0.726 | 0.267 | 4.2 | 0.439 | 1.55 | -1.01 | 1.1
4 | CCTAGCAGGCCAGGGTCACTTAAGCATTTCGCTT | 1.75 | 1.64 | -0.562 | 1.91 | -1.39 | 2.77 | 0.597 | 1.54 | -0.349 | 0.831 | 0.351 | 1.01 | -1.25 | -0.972 | 0.813 | 2.15 | -0.248 | 2.71 | 0.0986 | 2.54
5 | CTCGAAAGGTCGTGCTCAGGTGAGTATACCAAAC | 5.37 | 4.02 | 0.432 | 3.45 | 0.379 | 4.99 | 2.62 | 3.65 | 0.746 | 2.23 | 0.806 | 1.92 | 0.159 | 0.522 | 2.26 | 3.47 | -0.155 | 4.39 | 0.399 | 3.9
6 | CAAACTAGGCCACGAAAGGTCAAAGTCGAATGAC | 5.14 | 6.19 | 5.85 | 5.69 | 1.75 | 6.2 | 7.45 | 6.7 | 4.3 | 6.62 | 7.17 | 7.41 | 1.6 | 1.85 | 4.86 | 5.73 | 1.95 | 6 | 2.49 | 4.68
7 | TCAGACATGTGAAGGTAACTCAGGTACGCAGTCG | 0.329 | 1.23 | -0.167 | 0.691 | -0.43 | 0.662 | 0.745 | 1.37 | 3.48 | 2.63 | 1.82 | -0.0574 | 0.0996 | 0.0128 | -0.0995 | 0.383 | -0.196 | 0.493 | 0.114 | 0.199
